Active and inactive are the calls of the source. Unless noted, no rule for the calls is given here.
How the values were obtained:
[1] = tested on: Wnt5a (protein binding on small-molecule microarray); assay: small molecules binding Wnt5a protein – biophysical, small-molecule microarray, 635/667 nm fluorescence, primary screen (AID 1142); conditions: 635 nm fluorescence, higher = more signal;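 also: fluorescence read at 667 nm with signal to noise per printed feature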
[2] = ATP-based viability of Huh7 replicon cells – cell-based, CellTiter-Glo luminescence, basal, 48 h, cytotoxicity control for HCV replication inhibitor project, primary screen (AID 1143); conditions: higher = more signal, called active from +8 up or from −8 down;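 also: Huh7 hepatoma cells carrying a hepatitis C replication reporter with no stimulus; test concentration not given here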
[3] = Pseudomonas biofilm growth suppression – PAO1 strain, BacTiter-Glo luminescence, LB-PBS, primary screen (AID 1144); conditions: P. aeruginosa PAO1 biofilm, 12 h, higher = more signal
[4] = basal CRE-LacZ reporter activity in PC12 – cell-based, unstimulated, primary screen (AID 1145); conditions: no forskolin, luminescence, 4.5 h, higher = more signal, called active from +8 up or from −8 down
[5] = forskolin-driven CRE-LacZ activity in PC12 – cell-based, CRE-LacZ reporter, forskolin-stimulated, primary screen (AID 1146); conditions: luminescence, 4.5 h, higher = more signal, called active from +8 up or from −8 down;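 also: PC12 cells with 6xCRE LacZ reporter stimulated by forskolin 10 µM; beta-galactosidase reporter signal reflecting CREB driven transcription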
[6] = target: Streptavidin (Streptomyces avidinii) (UniProt P22629); assay: compounds binding control protein streptavidin – biophysical, small-molecule microarray, 635/667 nm fluorescence, artefact control for SMM compound annotation, primary screen (AID 1147); conditions: higher = more signal;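 also: signal reflects streptavidin binding to arrayed compounds as a control protein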
[7] = probe aInhba binding on compound microarray – biochemical, small-molecule microarray, 635/667 nm fluorescence, primary screen (AID 1148); conditions: higher = more signal;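 also: score merges 667nm spot fluorescence with signal-to-noise for antibody binding to printed compounds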
Torsin-1A (Homo sapiens) [8] = target: Torsin-1A (Homo sapiens) (UniProt O14656); assay: TOR1A wild-type binding on microarray – cell lysate, small-molecule microarray, lysate, 635/667 nm, primary screen (AID 1149); conditions: COS7 hTOR1A-WT lysate, 635 nm fluorescence, higher = more signal
Torsin-1A (Homo sapiens) [9] = target: Torsin-1A (Homo sapiens) (UniProt O14656); assay: torsin A mutant lysate binding on microarrays – cell lysate, small-molecule microarray, COS7 lysate, 635/667 nm fluorescence, primary screen (AID 1150); conditions: COS7 hTOR1A mutant lysate, 635 nm fluorescence, higher = more signal;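 also: score pools 667 nm emission and signal to noise measuring lysate protein binding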
[10] = tested on: Sonic hedgehog protein (Shh); assay: Sonic hedgehog microarray binding compounds – biochemical, small-molecule microarray, 635/667 nm fluorescence, primary screen (AID 1151); conditions: 635 nm fluorescence, higher = more signal;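 also: Shh protein binding to compounds spotted on small-molecule microarray slides; score combines spot fluorescence intensity with signal-to-noise across triplicate slides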
[11] = optical density shifts of acrAB sulA E. coli – strain DRC41, OD650, 48 h, E. coli filamentation inducer project, primary screen (AID 1152); conditions: higher = more signal, called active from +8 up or from −8 down;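 also: E. coli MC1000 strain DRC41 lacking acrAB efflux pump and sulA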
[12] = probe aLefty1 binding on compound microarray – biochemical, small-molecule microarray, 635/667 nm fluorescence, primary screen (AID 1153); conditions: higher = more signal;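 also: score merges spot fluorescence with signal-to-noise ratio from the scanned slide images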
[13] = plasmodial surface anion channel blockers, osmotic lysis – cell-based, P. falciparum Indochina, OD700, 1 h, primary screen (AID 1154); conditions: P. falciparum Indochina infected RBC osmotic lysis, higher = more signal, called active from +8 up or from −8 down
[14] = plasmodial surface anion channel blockers, osmotic lysis – cell-based, P. falciparum Indochina, OD700, 2 h, primary screen (AID 1155);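 also: lysis reports solute entry through the parasite surface anion channel PSAC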; conditions: P. falciparum Indochina infected erythrocytes, higher = more signal, called active from +8 up or from −8 down
[15] = changes in parasitized red cell lysis, either direction – P. falciparum Indochina, OD700, 3 h, PSAC antagonist project, primary screen (AID 1156); conditions: P. falciparum-infected erythrocytes, osmotic lysis, higher = more signal, called active from +8 up or from −8 down
[16] = plasmodial surface anion channel blockers, osmotic lysis – cell-based, P. falciparum Indochina, OD700, 18 h, primary screen (AID 1157); conditions: P. falciparum Indochina infected erythrocytes, osmotic lysis OD700, 18 h; higher = more signal, called active from +8 up or from −8 down
[17] = S6 kinase pathway phospho-S6 level changes – cell-based, A549, cytoblot, luminescence, serum-stimulated, primary screen (AID 1158); conditions: 5 h, higher = more signal;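 also: serum-stimulated A549 lung adenocarcinoma cells; signal is phosphorylated S6 detected by cytoblot immunostaining with HRP secondary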
[18] = target: NADPH oxidase 2 (Homo sapiens) (UniProt P04839); assay: compounds shifting NOX2 Amplex Red fluorescence – cell-based, HEK293-NOX2, PMA-stimulated, NOX inhibitor project, primary screen (AID 1159); conditions: 45 min, higher = more signal, called active from +8 up or from −8 down; also: test concentration not given here
[19] = target: NADPH oxidase 4 (Homo sapiens) (UniProt Q9NPH5); assay: compounds shifting NOX4 Amplex Red fluorescence – cell-based, HEK293-NOX4, tetracycline-induced, NOX inhibitor project, primary screen (AID 1160); conditions: HEK293-NOX4, Amplex Red H2O2 fluorescence, 45 min; higher = more signal, called active from +8 up or from −8 down
[20] = target: NADPH oxidase 5 (Homo sapiens) (UniProt Q96PH1); assay: compounds shifting NOX5 Amplex Red fluorescence – cell-based, HEK293-NOX5, NOX inhibitor project, primary screen (AID 1161); conditions: HEK293-NOX5, ionomycin, 45 min, higher = more signal
NADPH oxidase 5 (Homo sapiens), sequence (Q96PH1 whole entry, looked up): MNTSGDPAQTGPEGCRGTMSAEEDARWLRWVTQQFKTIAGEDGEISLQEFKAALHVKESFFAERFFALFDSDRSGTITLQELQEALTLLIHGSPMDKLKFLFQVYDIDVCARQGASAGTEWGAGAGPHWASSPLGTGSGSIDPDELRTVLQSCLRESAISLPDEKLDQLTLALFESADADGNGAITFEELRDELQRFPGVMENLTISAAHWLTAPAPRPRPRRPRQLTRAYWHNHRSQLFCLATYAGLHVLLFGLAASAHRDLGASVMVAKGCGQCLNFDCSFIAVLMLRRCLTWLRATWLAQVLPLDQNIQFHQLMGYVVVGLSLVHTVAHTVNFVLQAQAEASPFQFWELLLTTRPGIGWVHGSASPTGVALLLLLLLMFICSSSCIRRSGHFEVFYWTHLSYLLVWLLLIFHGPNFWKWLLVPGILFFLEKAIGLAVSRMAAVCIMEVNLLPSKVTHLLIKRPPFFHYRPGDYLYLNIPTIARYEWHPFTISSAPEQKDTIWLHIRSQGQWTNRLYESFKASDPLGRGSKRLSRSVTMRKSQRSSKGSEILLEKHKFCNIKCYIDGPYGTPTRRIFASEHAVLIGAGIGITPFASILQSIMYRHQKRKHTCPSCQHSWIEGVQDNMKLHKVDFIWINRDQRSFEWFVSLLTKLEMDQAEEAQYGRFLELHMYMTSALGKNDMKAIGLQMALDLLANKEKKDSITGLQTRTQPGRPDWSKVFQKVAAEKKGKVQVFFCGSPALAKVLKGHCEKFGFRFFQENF

Torsin-1A (Homo sapiens), sequence (O14656 whole entry, looked up): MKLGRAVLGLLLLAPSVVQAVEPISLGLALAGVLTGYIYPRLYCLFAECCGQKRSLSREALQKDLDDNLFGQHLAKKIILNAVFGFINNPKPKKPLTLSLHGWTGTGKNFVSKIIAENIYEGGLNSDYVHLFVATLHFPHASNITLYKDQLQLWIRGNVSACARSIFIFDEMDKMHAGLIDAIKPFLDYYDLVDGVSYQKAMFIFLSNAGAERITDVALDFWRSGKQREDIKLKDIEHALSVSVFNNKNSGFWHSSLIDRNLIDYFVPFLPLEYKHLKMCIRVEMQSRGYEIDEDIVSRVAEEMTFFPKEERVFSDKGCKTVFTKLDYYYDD
NADPH oxidase 4 (Homo sapiens), sequence (Q9NPH5 whole entry, looked up): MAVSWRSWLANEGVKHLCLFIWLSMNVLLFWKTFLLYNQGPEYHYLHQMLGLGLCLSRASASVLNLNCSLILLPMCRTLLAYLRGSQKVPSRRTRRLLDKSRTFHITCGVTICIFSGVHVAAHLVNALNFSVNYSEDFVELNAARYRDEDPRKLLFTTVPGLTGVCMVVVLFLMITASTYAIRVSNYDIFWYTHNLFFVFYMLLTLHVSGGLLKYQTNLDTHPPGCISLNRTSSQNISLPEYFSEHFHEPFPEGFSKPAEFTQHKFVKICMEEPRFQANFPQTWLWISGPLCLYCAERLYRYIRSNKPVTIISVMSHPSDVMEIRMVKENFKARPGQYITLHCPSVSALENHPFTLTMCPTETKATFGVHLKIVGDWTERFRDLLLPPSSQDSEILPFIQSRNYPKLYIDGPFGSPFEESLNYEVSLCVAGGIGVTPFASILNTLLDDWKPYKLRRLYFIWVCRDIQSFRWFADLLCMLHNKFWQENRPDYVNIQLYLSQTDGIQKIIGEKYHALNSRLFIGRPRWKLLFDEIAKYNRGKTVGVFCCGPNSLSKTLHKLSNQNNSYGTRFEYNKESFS
NADPH oxidase 2 (Homo sapiens), sequence (P04839 whole entry, looked up): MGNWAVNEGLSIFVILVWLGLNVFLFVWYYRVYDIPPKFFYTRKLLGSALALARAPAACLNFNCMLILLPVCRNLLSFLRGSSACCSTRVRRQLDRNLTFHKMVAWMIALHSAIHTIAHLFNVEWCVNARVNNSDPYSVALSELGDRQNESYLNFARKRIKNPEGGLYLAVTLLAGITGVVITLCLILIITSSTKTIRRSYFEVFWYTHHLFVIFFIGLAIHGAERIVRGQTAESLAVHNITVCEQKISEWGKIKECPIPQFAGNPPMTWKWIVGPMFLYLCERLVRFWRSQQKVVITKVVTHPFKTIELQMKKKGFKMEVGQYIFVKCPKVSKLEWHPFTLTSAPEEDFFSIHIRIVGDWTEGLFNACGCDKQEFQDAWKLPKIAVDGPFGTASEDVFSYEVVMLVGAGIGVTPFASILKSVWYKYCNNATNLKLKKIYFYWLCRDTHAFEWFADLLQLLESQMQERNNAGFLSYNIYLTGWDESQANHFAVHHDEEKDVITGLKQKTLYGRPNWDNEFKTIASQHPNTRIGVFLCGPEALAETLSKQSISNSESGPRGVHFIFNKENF
Streptavidin (Streptomyces avidinii), sequence (P22629 whole entry, looked up): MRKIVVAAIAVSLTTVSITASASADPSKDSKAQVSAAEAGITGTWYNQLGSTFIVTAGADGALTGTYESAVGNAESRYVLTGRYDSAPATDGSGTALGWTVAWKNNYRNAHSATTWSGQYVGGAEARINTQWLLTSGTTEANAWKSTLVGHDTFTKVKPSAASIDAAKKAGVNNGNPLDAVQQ

NC(=O)[C@@H]1[C@H]2C(=O)O[C@H](c3ccccc3)[C@H](c3ccccc3)N2[C@H](c2ccc(OCCO)cc2)[C@@]12C(=O)Nc1ccc(C#CC3=CCCCC3)cc12
composite z-score [1]: 0.0384 | z-score [2]: -6.11 (inactive) | z-score [3]: -1.74 (inactive) | z-score [4]: -1.28 (inactive) | z-score [5]: -0.546 (inactive) | composite z-score [6]: 0.778 | composite z-score [7]: 0.0047 | composite z-score (Torsin-1A (Homo sapiens) [8]): 0.618 | composite z-score (Torsin-1A (Homo sapiens) [9]): 0.817 | composite z-score [10]: 1.24 | z-score [11]: 1.96 (inactive) | composite z-score [12]: 0.189 | z-score [13]: 3 (inactive) | z-score [14]: 0.651 (inactive) | z-score [15]: -1.59 (inactive) | z-score [16]: -0.198 (inactive) | z-score [17]: 1.1 | z-score [18]: 0.814 (inactive) | z-score [19]: 0.68 (inactive) | z-score [20]: 2.3

CCCC=C(CCC)[C@@H](NS(=O)(=O)c1ccc(Cl)cc1)c1ccc(C(=O)OC)cc1
composite z-score [1]: -0.16 | z-score [2]: -0.296 (inactive) | z-score [3]: -0.382 (inactive) | z-score [4]: -0.179 (inactive) | z-score [5]: -0.146 (inactive) | composite z-score [6]: 0.997 | composite z-score [7]: -0.0011 | composite z-score (Torsin-1A (Homo sapiens) [8]): 0.771 | composite z-score (Torsin-1A (Homo sapiens) [9]): 1.38 | composite z-score [10]: -0.562 | z-score [11]: -1.01 (inactive) | composite z-score [12]: 0.523 | z-score [13]: -0.556 (inactive) | z-score [14]: -0.914 (inactive) | z-score [15]: -0.338 (inactive) | z-score [16]: -1.93 (inactive) | z-score [17]: 0.631 | z-score [18]: 0.0199 (inactive) | z-score [19]: 0.249 (inactive) | z-score [20]: 1.39

C=C(CCCC)/C(=C/C[C@H](OC(C)=O)c1ccccc1OCCO)c1cnc2ccccc2c1
composite z-score [1]: 0.382 | z-score [2]: -1.45 (inactive) | z-score [3]: 0.489 (inactive) | z-score [4]: 4.07 (inactive) | z-score [5]: 0.55 (inactive) | composite z-score [6]: 0.36 | composite z-score [7]: -0.157 | composite z-score (Torsin-1A (Homo sapiens) [8]): 0.0711 | composite z-score (Torsin-1A (Homo sapiens) [9]): 0.878 | composite z-score [10]: 1.49 | z-score [11]: -0.413 (inactive) | composite z-score [12]: -0.0054 | z-score [13]: 17.5 (active) | z-score [14]: 2.17 (inactive) | z-score [15]: 1.32 (inactive) | z-score [16]: 0.996 (inactive) | z-score [17]: -0.0149 | z-score [18]: -1.41 (inactive) | z-score [19]: -0.361 (inactive) | z-score [20]: -1.62

COc1ccc(NN2C(C(O)c3ccc(N(C)C)cc3)C=CC3C(=O)N(C4CCCCC4)C(=O)C32)cc1 (stereo not given)
composite z-score [1]: 0.66 | z-score [2]: -0.759 (inactive) | z-score [3]: -0.805 (inactive) | z-score [4]: -0.583 (inactive) | z-score [5]: -0.249 (inactive) | composite z-score [6]: 1.46 | composite z-score [7]: 0.346 | composite z-score (Torsin-1A (Homo sapiens) [8]): 0.0944 | composite z-score (Torsin-1A (Homo sapiens) [9]): 1.11 | composite z-score [10]: 0.0202 | z-score [11]: -0.446 (inactive) | composite z-score [12]: 0.384 | z-score [13]: 5.03 (inactive) | z-score [14]: 0.589 (inactive) | z-score [15]: 0.193 (inactive) | z-score [16]: 0.484 (inactive) | z-score [17]: -0.25 | z-score [18]: -0.759 (inactive) | z-score [19]: -3.43 (inactive) | z-score [20]: -2.98

COc1cc2c(cc1O)C(c1cccs1)N(Cc1ccc([N+](=O)[O-])o1)CC2 (stereo not given)
composite z-score [1]: 0.207 | z-score [2]: -1.37 (inactive) | z-score [3]: -0.371 (inactive) | z-score [4]: 0.209 (inactive) | z-score [5]: -0.543 (inactive) | composite z-score [6]: 1.32 | composite z-score [7]: 0.167 | composite z-score (Torsin-1A (Homo sapiens) [8]): 0.426 | composite z-score (Torsin-1A (Homo sapiens) [9]): -0.155 | composite z-score [10]: -0.951 | z-score [11]: 1.9 (inactive) | composite z-score [12]: 0.0161 | z-score [13]: 25.1 (active) | z-score [14]: 7.24 (inactive) | z-score [15]: -0.39 (inactive) | z-score [16]: -0.628 (inactive) | z-score [17]: 1.23 | z-score [18]: -4.4 (inactive) | z-score [19]: -2.58 (inactive) | z-score [20]: -2.92
